Test systems include SR leukemia; RPMI-8226 leukemia; OVCAR-8 ovarian; OVCAR-5 ovarian; OVCAR-4 ovarian; SK-OV-3 ovarian; IGROV1 ovarian; OVCAR-3 ovarian; HS 578T breast; NCI/ADR-RES ovarian.
Assay in all cases: NCI-60 one-dose screen, 48 h (100 = growth as untreated, 0 = no growth, -100 = all killed)
Conditions in all cases: 10 µM unless noted

SMILES strings stand for the structures. The panel holds about 83,000 compounds, 20% with a hit somewhere; the sample as a whole holds those more often.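 Single-dose data. Exposure time 48 hours. Values below 10 considered active.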 Values without a mark were called inactive. The source made the active and inactive calls.

Take `Cc1cc(Cl)ccc1NC(=O)c1cc2ccccc2cc1O`: the growth with SR leukemia is 3.8% (active); in the test on RPMI-8226 leukemia, 6.82% (active); in the test with OVCAR-8 ovarian it was 7.81% (active); with OVCAR-5 ovarian, 30.5%; with OVCAR-4 ovarian, 22%; in the test with SK-OV-3 ovarian, 36.7%. Further, the growth in the test with IGROV1 ovarian is 17.9%; in the test with OVCAR-3 ovarian, -3.47% (active); in the test on HS 578T breast, -7.72% (active); with NCI/ADR-RES ovarian it was 4.6% (active).
As for `O=C(Cc1ccccc1)Nc1nc(O)c(/C=C2\C(=O)C=Cc3ccccc32)s1`, the growth in the test on SR leukemia is 104%; in the test with RPMI-8226 leukemia it was 106%; in the test with OVCAR-8 ovarian, 97.5%; with OVCAR-5 ovarian, 104%; with OVCAR-4 ovarian it was 100%; in the test with SK-OV-3 ovarian, 83%. Moreover, the growth with IGROV1 ovarian is 102%; in the test with OVCAR-3 ovarian, 102%; in the test on HS 578T breast, 97.8%; in the test on NCI/ADR-RES ovarian, 96.7%.
Consider `COc1ccc2c(O)c(/C=C3\N=Nc4ccccc43)oc2c1C[C@@H]1CCNC[C@H]1F`, for which the growth in the test with SR leukemia was -38.5% (active); in the test with RPMI-8226 leukemia it was 91.9%; in the test on OVCAR-8 ovarian it was 0.196% (active); with OVCAR-5 ovarian, 67.8%; in the test on OVCAR-4 ovarian, 64.9%; in the test with SK-OV-3 ovarian, 90.5%. Moreover, the growth was 76.4% in the test with IGROV1 ovarian, 94% with OVCAR-3 ovarian, 60.3% in the test on HS 578T breast and 72.1% with NCI/ADR-RES ovarian.
Take `CN1CCN(c2ccc(NC(=O)c3cncnc3Nc3ccc(OCc4ccccn4)c(Cl)c3)cc2)CC1`: the growth was 4.59% (active) in the test on SR leukemia; 23.3% with RPMI-8226 leukemia; 15.2% in the test on OVCAR-8 ovarian; 46.4% with OVCAR-5 ovarian; 61.8% with OVCAR-4 ovarian; 99.4% in the test on SK-OV-3 ovarian. In addition, the growth in the test on IGROV1 ovarian is 79.4%; in the test on OVCAR-3 ovarian it was 70.6%; in the test with HS 578T breast it was 67.4%; with NCI/ADR-RES ovarian, 70.5%.
As for `CCOc1nc(-c2ccccc2)cc2c(O)c(C(=O)NN)[nH]c(=O)c12`, the growth in the test with SR leukemia was 90.8%; in the test with RPMI-8226 leukemia it was 103%; in the test with OVCAR-8 ovarian, 109%; with OVCAR-5 ovarian, 106%; in the test on OVCAR-4 ovarian, 100%; with SK-OV-3 ovarian, 113%. The growth in the test on IGROV1 ovarian is 55.2%; in the test on OVCAR-3 ovarian, 79%; in the test on HS 578T breast, 87.6%; with NCI/ADR-RES ovarian, 87.9%.
With `CN[C@]12CC3(C=CC(=O)C=C3)O[C@@]1(Cc1ccc(OC)cc1)N(C)C(=O)N2`, the growth with SR leukemia is 8.34% (active); in the test with RPMI-8226 leukemia, -3.85% (active); in the test with OVCAR-8 ovarian, 15.6%; in the test with OVCAR-5 ovarian it was 18.3%; in the test on OVCAR-4 ovarian, 32.2%; in the test on SK-OV-3 ovarian, 85.7%. The growth was -28.4% (active) in the test on IGROV1 ovarian, 11.2% with OVCAR-3 ovarian, 96.8% in the test with HS 578T breast and 55.6% in the test with NCI/ADR-RES ovarian.
As for `O=[N+]([O-])c1ccc(N/N=C(/C(=N/Nc2ccc([N+](=O)[O-])cc2)c2ccccc2)c2ccccc2)cc1`, the growth is 65.8% with SR leukemia; 101% in the test on RPMI-8226 leukemia; 60.4% in the test with OVCAR-8 ovarian; 82.5% in the test with OVCAR-5 ovarian; 116% with OVCAR-4 ovarian; 85.6% with SK-OV-3 ovarian. Further, the growth with IGROV1 ovarian is 76.4%; in the test on OVCAR-3 ovarian, 120%; in the test with HS 578T breast it was 101%; with NCI/ADR-RES ovarian, 63.7%.
For the molecule `C[C@@H]1CCC[C@H]1CC(N)C(=O)O` (stereo not given in full), the growth is 108% with SR leukemia; 103% in the test with RPMI-8226 leukemia; 106% in the test on OVCAR-8 ovarian; 105% with OVCAR-5 ovarian; 105% in the test on OVCAR-4 ovarian; 113% in the test with SK-OV-3 ovarian. The growth with IGROV1 ovarian is 114%; with OVCAR-3 ovarian it was 117%; with HS 578T breast, 103%; in the test with NCI/ADR-RES ovarian, 104%.
`O=C(CSc1nnc2n1S(=O)(=O)c1ccccc1N2c1ccccc1)Nc1nc2ccc(F)cc2s1`: the growth in the test on SR leukemia was 62.9%; in the test with RPMI-8226 leukemia, 76.5%; with OVCAR-8 ovarian, 84.9%; in the test with OVCAR-5 ovarian, 94.7%; in the test on OVCAR-4 ovarian, 99.5%; with SK-OV-3 ovarian it was 108%. Further, the growth was 34.7% in the test on IGROV1 ovarian, 106% in the test on OVCAR-3 ovarian, 101% with HS 578T breast and 92.8% in the test with NCI/ADR-RES ovarian.
With `CC1=C(Nc2ccc(N3CCN(C)CC3)cc2)C(=O)c2cncnc2C1=O`, the growth in the test with SR leukemia was 26.2%; in the test with RPMI-8226 leukemia, 41.8%; with OVCAR-8 ovarian it was 2.2% (active); in the test with OVCAR-5 ovarian, 71.7%; with OVCAR-4 ovarian it was -98.1% (active); with SK-OV-3 ovarian it was 111%. In addition, the growth is 1.56% (active) with IGROV1 ovarian, -34.8% (active) in the test on OVCAR-3 ovarian, 126% in the test on HS 578T breast and 18.1% with NCI/ADR-RES ovarian.
`O=C1c2c(c3c4ccccc4[nH]c3c3ccc4ccccc4c23)C(=O)N1CCN1CCCCC1`: the growth with SR leukemia is 2.17% (active); in the test with RPMI-8226 leukemia, 9.02% (active); with OVCAR-8 ovarian it was 25.6%; in the test on OVCAR-5 ovarian, 74.8%; in the test on OVCAR-4 ovarian, 64.8%; in the test on SK-OV-3 ovarian, 53.7%. Further, the growth in the test with IGROV1 ovarian was 52.8%; in the test on OVCAR-3 ovarian, 51.1%; in the test on HS 578T breast it was 90.2%; in the test with NCI/ADR-RES ovarian, 40.9%.
With `CC(C)=NNc1ccccn1`, the growth with SR leukemia was 32%; in the test with RPMI-8226 leukemia, 70.3%; with OVCAR-8 ovarian, 29%; in the test on OVCAR-5 ovarian, 54.4%; in the test on OVCAR-4 ovarian it was 12%; with SK-OV-3 ovarian it was 26.2%. The growth in the test with IGROV1 ovarian was 63.2%; with OVCAR-3 ovarian, 18.8%; with HS 578T breast, 79.5%; with NCI/ADR-RES ovarian, 33.5%.
As to `CCOC(=O)CNP(=O)(OC[C@@H](Cc1ccccc1)NC(=O)c1cc2ccccc2s1)Oc1ccccc1` (stereo not given in full), the growth in the test with SR leukemia is 23.9%; in the test with RPMI-8226 leukemia it was 79.6%; in the test with OVCAR-8 ovarian, 89.1%; in the test with OVCAR-5 ovarian, 95.4%; with OVCAR-4 ovarian, 88.4%; in the test on SK-OV-3 ovarian, 91.2%. Besides, the growth with IGROV1 ovarian was 79.9%; in the test with OVCAR-3 ovarian, 79.9%; in the test with HS 578T breast, 76.5%; in the test on NCI/ADR-RES ovarian, 51.4%.
As to `CCCCCCC1(C)NCCO1` (stereo not given), the growth was 94.5% with SR leukemia; 101% in the test on RPMI-8226 leukemia; 96.6% in the test on OVCAR-8 ovarian; 110% in the test with OVCAR-5 ovarian; 96% with OVCAR-4 ovarian; 100% in the test on SK-OV-3 ovarian. In addition, the growth is 79.8% in the test on IGROV1 ovarian, 114% with OVCAR-3 ovarian, 126% in the test on HS 578T breast and 108% in the test on NCI/ADR-RES ovarian.

(Values after PubChem BioAssay (NCI).)
